Results: PubChem BioAssay AID1347084 (National Center for Advancing Translational Sciences (NCATS), 2019)
Where “and” joins values, the source holds several entries; their conditions need not be identical. Equal entries are not always repeated. Inconclusive results are not listed. A number with no mark means an inactive call. Calls of active or inactive are those of the source. Calls follow the shape of the full dose curve.

assay: qHTS for Inhibitors of the Functional Ribonucleoprotein Complex (vRNP) of Lymphocytic Choriomeningitis Arenaviruses (LCMV): LCMV Confirmatory Screen - GLuc reporter signal; conditions: LCMV minigenome vRNP, Gaussia luciferase reporter; series mostly up to 53.9 µM

With `CC12C(=O)OC(=O)C1(C)C1CCC2O1` (configuration not stated) as the compound, how does the Potency read?
The Potency was 9.68 µM (active).

For `S=C(NCc1ccc2c(c1)OCO2)N1CCN(c2ncnc3c2oc2ccccc23)CC1`, which Potency is on record?
The Potency was 2.22 µM (active).

For `CC[C@@H](C(=O)O)[C@@H]1O[C@@H]([C@@H](C)[C@H](O)[C@H](C)C(=O)[C@H](CC)[C@H]2O[C@]3(C=C[C@@H](O)[C@]4(CC[C@@](C)([C@H]5CC[C@](O)(CC)[C@H](C)O5)O4)O3)[C@H](C)C[C@@H]2C)[C@@H](C)C[C@@H]1C`, which Potency is on record?
The Potency was 0.0627 µM (active).

For `CCCCC[C@H](O)/C=C/C=C/C/C=C\CCCC(=O)O`, which activity change, negative = inhibition is on record?
The activity change, negative = inhibition was 4.12% [at 0.666 µM].

Which Potency does the source give for `COc1cccc(-c2ccc(NC(=O)C3=C(C(=O)O)CCC3)c(F)c2)c1` here?
The Potency was 3.85 µM (active).

With `Cc1ncc([N+](=O)[O-])n1CC(C)O` (configuration not stated) as the compound, how does the Potency read?
The Potency was “inactive”.

With `CC(C)=CCC/C(C)=C/CC/C(C)=C/CC[C@]1(C)CCc2c(C)c(O)c(C)c(C)c2O1` as the compound, how does the activity change, negative = inhibition read?
Its activity change, negative = inhibition is -18.6% [at 6 µM].

For `CN1CCN(C2=Nc3cc(Cl)ccc3Nc3ccccc32)CC1`, which Potency is on record?
Its Potency is 30.6 µM (active).

With `CCN(CC)C(=O)N[C@@H]1C=C2c3cccc4[nH]cc(c34)C[C@@H]2N(C)C1` as the compound, how does the Potency read?
Its Potency is “inactive”.

With `O=C(Nc1ccccc1)c1cc([N+](=O)[O-])ccc1Cl` as the compound, how does the Potency read?
The Potency was 24.3 µM (active).

With `O=C1Cc2cc(CCN3CCN(c4nsc5ccccc45)CC3)c(Cl)cc2N1` as the compound, how does the Potency read?
The Potency was “inactive”.

Which Potency does the source give for `CCc1cncnc1N1CCN(Cc2nc3ccc(C(F)(F)F)cc3[nH]2)CC1` here?
Its Potency is 4.44 µM (active).

With `Oc1cc(Cl)ccc1Oc1ccc(Cl)cc1Cl` as the compound, how does the Potency read?
Its Potency is 22.2 µM (active).

For `COc1ccc(Cc2nccc3cc(OC)c(OC)cc23)cc1OC`, which Potency is on record?
The Potency was 1.93 µM (active) and 3.43 µM (active).

With `Cc1ccc2c(c1)C1CN(C)CCC1N2` (configuration not stated) as the compound, how does the Potency read?
Its Potency is “inactive”.

For `Cc1cc(N)c2ccccc2[n+]1CCCCCCCCCC[n+]1c(C)cc(N)c2ccccc21`, which Potency is on record?
Its Potency is 1.09 µM (active).

For `COc1cc2c(cc1OC)CC(=O)N(CCCN(C)C[C@H]1Cc3cc(OC)c(OC)cc31)CC2`, which Potency is on record?
Its Potency is “inactive”.

For `CC[C@@]1([C@@H]2O[C@@H]([C@H]3O[C@@](O)(CO)[C@H](C)C[C@H]3C)C[C@H]2C)CC[C@H]([C@]2(C)CC[C@]3(C[C@H](O)[C@@H](C)[C@@H]([C@@H](C)[C@@H](OC)[C@H](C)C(=O)O)O3)O2)O1`, which Potency is on record?
The Potency was 0.168 µM (active).

With `CCCCCN=C(N)N/N=C/c1c[nH]c2ccc(OC)cc12` as the compound, how does the Potency read?
The Potency was 9.68 µM (active).

Which Potency does the source give for `C=C(C)[C@H]1Cc2c(ccc3c2O[C@@H]2COc4cc(OC)c(OC)cc4[C@@H]2C3=O)O1` here?
The Potency was 0.0544 µM (active).

Which Potency does the source give for `O=C(Nc1ccccc1)Nc1ccc(-c2ccc(C(=O)[C@H]3CCC[C@H]3C(=O)O)cc2)cc1` here?
Its Potency is “inactive”.

For `O=C1c2ccccc2-n2c1nc1ccccc1c2=O`, which Potency is on record?
The Potency was 1.22 µM (active).

With `Cc1cc2c(C(C)C)c(O)c(O)c(C=O)c2c(O)c1-c1c(C)cc2c(C(C)C)c(O)c(O)c(C=O)c2c1O` as the compound, how does the Potency read?
Its Potency is 6.11 µM (active).

Which Potency does the source give for `CCCCCC[C@H]1C(=O)O[C@H](C)[C@H](NC(=O)c2cccc(NC=O)c2O)C(=O)O[C@@H](C)[C@@H]1OC(=O)CC(C)C` here?
The Potency was 0.0343 µM (active).

For `CCCCC/C(C=O)=C\c1ccccc1`, which Potency is on record?
Its Potency is “inactive”.

Which Potency does the source give for `O=C(Nc1ccc([N+](=O)[O-])cc1Cl)c1cc(Cl)ccc1O` here?
The Potency was 0.863 µM (active).

Which Potency does the source give for `CC1=C(C)C(=O)C(CCCCC#CCCCC#CCO)=C(C)C1=O` here?
Its Potency is 19.3 µM (active).
